Lassa entry inh: inhibitors of Lassa virus binding or cell entry; Lassa virus pseudotype entry inhibition, cell reporter; Potency, µM (series often up to 37.9 µM), without a hit: at the top dose activity change, negative = inhibition, hits mostly inhibitors; hit rate 1.2% among 300,000; calls by dose curve; tested in HEK293 cells; note: potency is the fitted concentration of half-maximal effect; nearly all actives have a fitted effect of over 50% in size
Vaccinia Venus: inhibitors of vaccinia virus (Venus reporter). AID 720580. Vaccinia virus Venus reporter expression, fluorescence. hit rate 0.46% among 330,000. Potency, µM (titrated, usually from 36.5 µM), inactives show at the highest dose activity change, negative = inhibition, actives largely listed as inhibitors; calls by dose curve; tested in A549 cells; note: potency is the fitted concentration of half-maximal effect; nearly all actives have a fitted effect of over 30% in size
HCV inhibitor: inhibitors of hepatitis C virus infection; Huh7.5.1 HCVcc-Cre infection, luciferase reporter, 44 h; Potency, µM (titrated, usually from 41.8 µM), inactives show at the top dose activity change, negative = inhibition, usual class: inhibitors; hit rate 3.4% among 340,000; AID 651820; active = well fitted inhibition curve with a large enough effect; inconclusive = small, poorly fitted or top-dose-only effect, or another doubt; inactive = no such curve, though single readings can be large or run the other way; note: potency is the fitted concentration of half-maximal effect
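1,000 cells/well; 4 h culture; + compound; + HCVcc-Cre (~0.5 moi); 44 h; luciferase substrate, RT 15 min; read 15 sec.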
Marburg entry inh: blocks Marburg virus binding to or entry into cells. Marburg virus pseudotyped entry inhibition, cell reporter. Potency, µM (highest dose often 37.8 µM), for inactives: at the highest dose activity change, negative = inhibition, most hits filed as inhibitors. hit rate 1.8% among 300,000. AID 540276; calls by dose curve; tested in HEK293 cells; note: potency is the fitted concentration of half-maximal effect
Vaccinia mCherry: inhibitors of vaccinia virus infection (mCherry reporter signal); Potency, µM (doses to about 36.5 µM), for inactives: at the top dose activity change, negative = inhibition, usual class: inhibitors; Vaccinia virus mCherry reporter infection, fluorescence; hit rate 0.63% among 310,000; calls by dose curve; tested in A549 cells; note: potency is the fitted concentration of half-maximal effect; nearly all actives have a fitted effect of over 35% in size
HCMV inh: human cytomegalovirus inhibition; HFF cells, HCMV-luciferase reporter, 72 h; stronger effect = lower value; hit rate 4.5% among 410,000; AID 1259415; activity change, negative = inhibition, % at 57.5 µM; in the data active = activity change below about -60%; inconclusive = no clear call, values can overlap the other calls; inactive = above about -39%
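Screen run at 2 compound doses on HFFs infected with reporter HCMV, MOI 1 PFU/cell. Luciferase activity from cell lysates at 72 h post infection gave inhibition relative to buffer-only and Salinomycin wells.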
An asterisk follows results filed as active; i = inactive; u = inconclusive; x = no result shown; + = active, no number; ! = repeats disagree; [ ] = dose if it differs, or a comment. Rows were chosen to be rich in hits. Some 7.8% of all compounds tested hit in one or more screens of this group. % is set by controls: 0 for no effect and ±100 for the full control effect.

SMILES	Lassa entry inh	Vaccinia Venus	HCV inhibitor	Marburg entry inh	Vaccinia mCherry	HCMV inh
CCOc1ccc(NC(=O)NCCN2CCN(c3cccc(C)c3C)CC2)cc1	4%[46.1 µM]	-20%	u	-9%[46.1 µM]	-23%	-20
CC1CCCN(CC(O)CN2CCN(CC(O)CN3CCCC(C)C3)C(C)C2)C1 (stereo unspecified)	3%[46.1 µM]	6%	9%	1.1µM*	i	-13
O=C(Nc1ccccn1)NC1CCS(=O)(=O)C1 (stereo unspecified)	u	x	-1%	-16%	x	-103*
O=C1Nc2ccc(-c3cccnc3)cc2C1=Cc1cc(Br)c(O)c(Br)c1	13µM*	x	x	x	x	x
CCOC(=O)c1ccc(NC(=O)CN(c2ccc(C)cc2)S(=O)(=O)c2c(C)noc2C)cc1	u	-12%	x	11µM*	-25%	0
O=C(NCCN1CCOCC1)c1ccc2c(c1)N(Cc1ccccc1)C(=O)c1ccccc1S2	x	x	2%	x	x	+
CC(=O)Nc1ccc(CN2CCn3c(nnc3C(=O)NCC3CC3)C2)cc1	x	x	x	x	x	3
O=C(Nc1ccc2c(c1)CCC2)c1ccc(F)cc1	u	-19%	u	11µM*	-26%	51
COc1ccc(-c2noc3ccccc23)cc1	x	x	x	x	x	4
CC(=O)c1cc(C(=O)N2CCc3c([nH]c4ccccc34)C2CC(C)C)[nH]n1 (stereo unspecified)	u	4%	4%	u	-23%	8
CCN(N=O)c1ccc(/C=C/c2ccnc3ccccc23)cc1	x	-20%	x	x	-27%	x
COc1cc(NC(=S)NCCCN2CCOCC2)c(OC)cc1Cl	-2%[46.1 µM]	-5%	-7%	u	i	-35
COC(=O)[C@]1(C=C2c3ccccc3C[C@H](OC)[C@@H]2C)[C@@H]2CC=C[C@@H]21	x	x	x	-8%[14.2 µM]	x	x
O=C(NCCc1nc2ccccc2[nH]1)c1ccc(F)cc1	-9%	x	u	u	x	u
Cc1ccccc1CNC(=O)c1ccccc1NC(=O)c1nsc2ccccc12	15%[46.1 µM]	u	x	x	-11%	0
Cc1cc(C)cc(Oc2c(C(F)(F)F)oc3c(CN4CCCC(C)C4)c(O)ccc3c2=O)c1 (stereo unspecified)	1%[46.1 µM]	0%	x	-5%[46.1 µM]	-5%	19
CN(C)c1ccc2cc(S(=O)(=O)O)cc(O)c2c1	-5%[46.1 µM]	8%	31%	11%[46.1 µM]	u	-100*
Cc1cc(C(=O)Cn2nc(C(=O)O)c3ccccc3c2=O)c(C)n1-c1ccc(OC(F)F)cc1	x	-16%	u	x	-13%	-66*
O=C(c1ccc2nc[nH]c2c1)N1CCN(c2cccc(C(F)(F)F)c2)CC1	u	-16%	u	0%	-20%	28
O=C1C2C(c3ccccc3)CC=CC2[C@H](c2ccc(C(F)(F)F)cc2)N1Cc1ccccc1 (stereo partly specified)	x	u	-18%	x	-20%	-85*
OC(c1cc(C(F)(F)F)nc2c(C(F)(F)F)cccc12)C1CCCCN1 (stereo unspecified)	x	u	u	x	u	-99*
O=C(CCNC(=O)c1ccccc1Cl)Nc1nc(-c2ccc(F)cc2)cs1	u	-19%	-7%	-28%	-26%	-80*
C#CCOCCOCCOCCNc1nc(N2CCN(C(=O)CCCCCCCCCCNC(=O)Cn3cc(C[C@@H](C)O)nn3)CC2)nc(N2CCN(C(=O)CCCCCCCCCCNC(=O)[C@H](CCCN=C(N)N)n3cc(C[C@@H](C)CC)nn3)CC2)n1	x	11µM*	6%	x	-21%	x
CCCCN(C(=O)CSc1nnc(Nc2ccc(C)c(C)c2)s1)c1c(N)n(Cc2ccccc2)c(=O)[nH]c1=O	u	u	10µM*	u	u	29
CCOC(=O)N1CCN(Cc2ccccc2Cl)CC1	3%	-8%	20%	-16%	-17%	-14
SMILES	Lassa entry inh	Vaccinia Venus	HCV inhibitor	Marburg entry inh	Vaccinia mCherry	HCMV inh
C/C(=C1/SC(N2CCCC2)=NC1=O)c1ccc(Br)cc1	4.5µM*	-9%	u	4.5µM*	x	-5
Cc1nc2ccc(NC(=O)c3ccc(Cl)c(NC(=O)c4cccs4)c3)cc2s1	-29%	-12%	10µM*	u	x	-3
N#CC1=C2N=C(N)c3ccccc3N2C2=C(C(=O)CCC2)C1c1ccccc1F (stereo unspecified)	x	x	6%	x	x	16
COC(=O)[C@]12CCCCC=C1N(Cc1ccc3c(c1)OCO3)C(=O)[C@H](CC(=O)NCC1CCCCC1)C2	x	-22%	x	x	-15%	18
CCc1ccc(OCC(=O)N/N=C(\C)c2ccc3c(c2)OCCO3)cc1	u	-14%	-4%	u	i	-36
COc1cc(SC)ccc1C(=O)N1CCCCCC1	7%	x	-22%	9%	x	5
COc1ccc(-c2nn(-c3ccccc3)cc2C(=O)Nc2nccs2)cc1	-20%	u	u	u	x	-23
CC(=NNC(=S)N1CC2CCC(CC2)C1)c1ccncn1	0.32µM*	6.3µM*	0.32µM*	u	1.6µM*	-98*
COc1ccc(Nc2nc(N3CCOCC3)nc(N3CCOCC3)n2)cc1Cl	-20%	-4%	10µM*	u	-22%	18
COc1ccc(-c2nnc(C3CCN(S(=O)(=O)c4ccc(C)c(C)c4)CC3)o2)cc1	-19%[46.1 µM]	-20%	x	9%[46.1 µM]	-22%	20
NC(=S)N/N=C/c1c[nH]c2ccc(OCc3ccccc3)cc12	x	x	13µM*	x	x	x
CCOc1ccc(CCNC(=O)c2ccc(CS(=O)(=O)c3ccccc3C)o2)cc1OCC	u	-25%	x	0%[46.1 µM]	u	-17
CC(Nc1nc(-c2ccccc2)nc2ccccc12)c1ccccc1 (stereo unspecified)	x	u	-30%	x	0%	50
CC(OCC(O)CN(C)Cc1nc2ccccc2c(=O)[nH]1)c1ccc(Cl)cc1 (stereo unspecified)	x	-29%	10µM*	x	i	-16
CC(C)N(CCO)Cc1nc(N2CCOCC2)c2cc(Cl)ccc2n1	x	0%	x	x	-8%	x
COc1ccc(C=CC(=O)c2ccc(OCc3ccccc3)c(OC)c2)cc1OC	x	11µM*	x	x	28µM*	-87*
CN=c1scc(-c2ccccc2F)n1/N=C/c1ccc[nH]1	u	1%	-26%	1µM*	-26%	-99*
CCc1ccc(S(=O)(=O)NCCc2csc(-c3ccccc3)n2)s1	10%	-16%	u	u	u	-63*
CC(C)C[C@H]1CN([C@@H](CC(C)C)CN2CCCC2CN2C(=S)NC[C@@H]2Cc2ccc(O)cc2)C(=S)N1CCc1ccccc1 (stereo partly specified)	x	-13%	u	x	-18%	-80*
